Screening results (PubChem)
Compounds with a hit are over-represented: about 0.98% of the library has one in this group of screens.
RTF Ca sens act – cardiac RTF calcium sensitivity activators, primary screen, biochemical, IANBD-TnC fluorescence, EC20 calcium | 340,000 tested, 0.24% active | Troponin I, cardiac muscle (Homo sapiens) + Troponin T, cardiac muscle (Homo sapiens) + … | AID 493008, 2010 | activation, % at 7.2 µM | IANBD-labeled TnC RTF fluorescence at EC20 calcium; 0% EC20 calcium, 100% full calcium;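 active = activation above the mean over all tested compounds plus 3 SD, cut at about 30% in these data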;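 also: rise in fluorescence read as greater calcium sensitivity of cardiac thin filaments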
RTF Ca sens inh – cardiac RTF calcium sensitivity inhibitors, primary screen, biochemical, IANBD-TnC fluorescence, EC70 calcium; Troponin I, cardiac muscle (Homo sapiens) + Troponin T, cardiac muscle (Homo sapiens) + …; inhibition, % at 7.15 µM; 340,000 tested, 0.12% active; AID 493244, 2011; IANBD-labeled cardiac RTF, Ca2+ fluorescence;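 active = inhibition above the mean inhibition of all tested compounds plus 3 SD, cut at about 17% in these data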;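 also: assay run at fixed EC70 calcium of 1.6 mM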
Keap1 Nrf2 FP – Keap1-Nrf2 protein-protein interaction inhibitors, primary screen, biochemical, fluorescence polarization, single point | Keap1 Kelch-Nrf2 peptide fluorescence polarization, 1536-well | inhibition, % at 9.4 µM | 340,000 tested, 0.15% active; in the data active = inhibition above about 12%;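 also: human Keap1 Kelch domain with fluorescein labeled Nrf2 9mer peptide probe; higher means more block of Keap1 binding to Nrf2 peptide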
LANA-H2A inh – blockers of LANA interaction with H2A/H2B – biochemical, FP readout, HTS, primary screen | cell-free LANA-H2A/H2B peptide, fluorescence polarization | inhibition, % (no concentration beside the values) | Protein LANA1 (Human herpesvirus 8 type P (isolate GK18)), Q9QR71 | 320,000 tested, 0.6% active; in the data active = inhibition mostly above about 10%, no sharp cut-off; inactive = mostly below about 6.7%
Target sequence (Q9QR71 whole entry, looked up): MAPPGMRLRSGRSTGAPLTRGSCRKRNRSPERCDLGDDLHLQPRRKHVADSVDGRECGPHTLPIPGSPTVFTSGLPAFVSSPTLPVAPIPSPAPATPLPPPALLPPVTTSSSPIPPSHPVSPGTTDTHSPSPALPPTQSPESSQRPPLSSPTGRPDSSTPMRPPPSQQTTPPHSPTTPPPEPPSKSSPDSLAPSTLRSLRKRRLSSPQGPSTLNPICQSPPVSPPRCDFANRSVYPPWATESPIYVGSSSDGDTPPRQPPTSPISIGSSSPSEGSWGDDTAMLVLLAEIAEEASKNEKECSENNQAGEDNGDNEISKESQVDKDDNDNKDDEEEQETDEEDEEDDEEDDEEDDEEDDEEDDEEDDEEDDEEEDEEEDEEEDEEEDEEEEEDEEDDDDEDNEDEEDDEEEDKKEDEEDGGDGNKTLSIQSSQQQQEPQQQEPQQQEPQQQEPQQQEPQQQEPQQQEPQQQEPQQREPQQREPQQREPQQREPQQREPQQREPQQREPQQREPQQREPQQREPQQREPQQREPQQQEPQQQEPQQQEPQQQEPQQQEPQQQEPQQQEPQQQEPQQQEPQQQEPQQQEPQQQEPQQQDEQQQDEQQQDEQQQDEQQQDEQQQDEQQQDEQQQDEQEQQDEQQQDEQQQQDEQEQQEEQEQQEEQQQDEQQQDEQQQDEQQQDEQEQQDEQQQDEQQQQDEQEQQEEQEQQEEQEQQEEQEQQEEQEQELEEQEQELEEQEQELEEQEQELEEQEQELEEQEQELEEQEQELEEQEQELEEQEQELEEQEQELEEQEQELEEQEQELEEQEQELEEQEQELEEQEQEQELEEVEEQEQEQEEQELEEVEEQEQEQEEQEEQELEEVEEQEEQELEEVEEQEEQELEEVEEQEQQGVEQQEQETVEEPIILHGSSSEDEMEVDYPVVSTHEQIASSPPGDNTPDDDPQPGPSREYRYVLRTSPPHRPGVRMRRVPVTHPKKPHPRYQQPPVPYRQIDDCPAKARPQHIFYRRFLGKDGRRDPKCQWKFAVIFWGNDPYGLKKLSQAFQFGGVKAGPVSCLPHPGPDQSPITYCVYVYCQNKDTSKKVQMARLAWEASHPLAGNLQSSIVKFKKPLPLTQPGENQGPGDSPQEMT
C-LANA FP – inhibitors of KSHV C-LANA binding to DNA, primary screen, biochemical, fluorescence polarization, FAM-LBS DNA, MBP-C-LANA, single point; inhibition, % at 9 µM; 340,000 tested, 0.078% active; AID 504423, 2011;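 active = highest replicate inhibition at or above 60% at 9 µM, even if other replicates fall short; inactive = all replicates below 60% inhibition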
A number is an active result; n = inactive; x = no result shown; + = active, no number; ! = repeats disagree.

SMILES | RTF Ca sens act | RTF Ca sens inh | Keap1 Nrf2 FP | LANA-H2A inh | C-LANA FP
O=C(COC(=O)Cc1cccc(C(F)(F)F)c1)Nc1ccc2c(c1)OCCO2 | n | n | n | 146 | n
Cc1cc(O)c(C(C)C)cc1C1(c2cc(C(C)C)c(O)cc2C)OC(=O)c2ccccc21 | n | n | n | 15 | n
Cc1ccc(C(=O)O)cc1[N+](=O)[O-] | n | n | n | n | n
CC1(C)Cc2ccccc2C(C(Cc2ccccc2)C(N)=O)=N1 (configuration not stated) | n | n | n | 6.5 | n
CC[N+](C)(C)c1cccc(O)c1 | n | n | n | 20! | n
COC(=O)c1ccc(/C=N/NC(=O)C2CC(=O)N(c3ccc(F)cc3)C2)cc1 (configuration not stated) | n | n | n | 13 | n
CCCCc1cc(=O)oc2cc(OCC(=O)NCCN3CCOCC3)ccc12 | n | n | n | 15 | n
O=C(CSc1cccc[n+]1[O-])Nc1ccccc1Oc1ccccc1 | n | n | n | + | n
CCN1/C(=C\c2ccc3cc(C)ccc3[n+]2CC)Sc2cc(C)c(C)cc21 | 58 | n | n | x | n
COc1ccc(/C=C/C(=O)Nc2cccc(S(=O)(=O)NC3=NCCCCC3)c2)cc1OC | n | n | n | n | n
Oc1ccc2ccccc2c1CNc1ccccn1 | n | n | n | n | n
Cc1ccc(N2C(=O)c3cccc4c(N)ccc(c34)C2=O)c2cccnc12 | 754 | n | n | n | n
O=C(NCC(=O)N1CCN(S(=O)(=O)c2cccs2)CC1)c1ccc(Cl)cc1 | n | n | n | n | n
O=C(COc1ccc(S(=O)(=O)N2CCOCC2)cc1)NCc1ccccn1 | n | n | n | n | n
COc1ccc(C(=O)Nc2ccnn2C2CCN(C(=O)C3CCOC3)CC2)cc1 (configuration not stated) | n | n | n | n | n
Cc1cc(C)c(S(C)(=O)=O)c(=O)[nH]1 | n | n | n | n | n
COc1ccc(-c2ocnc2C(=O)N2CCN(C(c3ccccc3)c3ccccc3)CC2)cc1 | n | n | n | n | n
CC(=O)NC(Cc1cccc(C)c1)C(=O)NC1CCN(S(=O)(=O)c2ccccc2)CC1 (configuration not stated) | n | n | n | 13 | n
COc1ccc(N2CCN(C(=O)c3ccc4ccccc4n3)CC2)cc1 | n | n | n | 16 | n
Cc1ccc([N+](=O)[O-])cc1NC(=S)NC(=O)c1c(Cl)cnn1C | n | n | n | x | n
COc1ccc([C@H]2CC(=O)C=C(c3ccc(Oc4ccccc4)cc3)C2)cc1OC | n | n | n | n | n
O=C(COc1ccc2c(-c3ccccc3)cc(=O)oc2c1)NCCN1CCOCC1 | n | n | n | n | n
COc1ccc(C(=O)Nc2ccc3c(c2)C(=O)N(C)C3=O)cc1OC | n | n | n | n | n
CC(C#N)Sc1nnc(-c2ccccc2F)n1C1CC1 (configuration not stated) | n | n | n | n | n
COc1ccccc1CNC(=O)COC(=O)/C=C/c1cccs1 | n | n | n | n | n
SMILES | RTF Ca sens act | RTF Ca sens inh | Keap1 Nrf2 FP | LANA-H2A inh | C-LANA FP
CCOC(=O)c1cc(-c2ccccc2)sc1NC(=O)CSc1nnc(N)s1 | n | n | n | + | n
CCN1/C(=C/c2ccc3cccc(C)c3[n+]2CC)Sc2ccccc21 | n | n | n | n | n
CCN(C(=O)C(C)N1C(=O)/C(=C/c2ccco2)SC1=S)C1CCS(=O)(=O)C1 (configuration not stated) | n | n | n | n | n
CCN(CC)CCNC(=O)c1ccc(NC(=O)C2CC(=O)N(c3ccc4c(c3)OCCO4)C2)cc1 (configuration not stated) | n | n | n | 61 | n
COc1ccccc1N1CCN(C(=O)c2cc3c(=O)n4cccc(C)c4nc3s2)CC1 | n | n | n | 26 | n
CNC(=O)c1ccc(NC(=O)CC23CC4CC(CC(C4)C2)C3)cc1 | n | n | n | n | n
